Screening results as filed in PubChem.
PGE2 EP2 inh – blocks the human prostaglandin E2 receptor EP2. inhibition, % at 25 µM. AID 1422. 0.52% of 260,000 active. C6 glioma cells expressing human EP2, cAMP TR-FRET; cells stimulated with saturating PGE2;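 active = percent inhibition above 40 after rounding to a whole number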;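 note: rat C6 glioma host cells with rolipram phosphodiesterase inhibitor present; the protocol text gives 20 µM as final concentration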
Target sequence (P43116 whole entry, looked up): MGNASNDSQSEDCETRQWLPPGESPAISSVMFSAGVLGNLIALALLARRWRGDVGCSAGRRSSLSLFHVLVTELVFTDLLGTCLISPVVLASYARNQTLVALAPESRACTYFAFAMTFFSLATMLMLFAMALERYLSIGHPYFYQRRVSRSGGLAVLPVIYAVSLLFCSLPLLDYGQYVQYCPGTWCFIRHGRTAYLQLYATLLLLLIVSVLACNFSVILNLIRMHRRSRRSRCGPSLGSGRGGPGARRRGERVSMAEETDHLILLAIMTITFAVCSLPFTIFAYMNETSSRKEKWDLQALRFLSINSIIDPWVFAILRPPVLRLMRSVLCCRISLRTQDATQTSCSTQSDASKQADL
Cl transport mod – modulators of human KCC2 chloride dependent transport | KCC2 cells, thallium flux FluoZin-2 fluorescence | B-score of Tl+ flux slope (higher = more flux/activation; lower = inhibition) at 10 µM | AID 1456 | 2.2% of 190,000 active | Q9H2X9;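 active = thallium flux slope and its plate-corrected score both differing from the plate sample mean at a set confidence after two filtering rounds, in either direction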;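 note: slope of fluorescence scaled to starting intensity during 10 to 20 s after thallium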
S1P3 antag – antagonists of human S1P3 receptor. Q99500. CHO S1P3 NFAT-BLA reporter, FRET fluorescence, antagonist mode. inhibition, % at 4.98 µM. 0.27% of 170,000 active. AID 485;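 active = inhibition above the plate cutoff, the mean inhibition of test wells on that plate plus 3 SD, cut at about 28% in these data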;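 note: cells challenged with S1P at its EC80 of 0.8 µM; blue over green emission ratio from cleaved BLA substrate after 4 h stimulation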
Target sequence (Q99500 whole entry, looked up): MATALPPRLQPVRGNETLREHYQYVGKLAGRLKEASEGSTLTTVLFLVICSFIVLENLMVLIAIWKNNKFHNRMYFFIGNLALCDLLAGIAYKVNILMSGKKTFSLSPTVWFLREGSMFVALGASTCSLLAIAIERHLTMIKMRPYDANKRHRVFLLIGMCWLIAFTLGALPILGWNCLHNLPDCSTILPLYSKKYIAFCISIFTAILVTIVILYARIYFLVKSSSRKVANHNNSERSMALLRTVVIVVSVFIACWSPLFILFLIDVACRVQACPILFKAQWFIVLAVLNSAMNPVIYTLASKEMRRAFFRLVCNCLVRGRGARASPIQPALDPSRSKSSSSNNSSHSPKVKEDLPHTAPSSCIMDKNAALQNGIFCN
EP2 modulator – EP2 receptor (human) modulation | P43116 | EP2-expressing cells, cAMP HTRF FRET, PGE2 co-stimulation | induction, % at 25 µM | 0.83% of 260,000 active;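 active = compounds whose cAMP rise, as percent of the full-agonist control response, exceeds 60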;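 note: rat C6 glioma line stably carrying human EP2 under a CMV promoter; the protocol text gives 20 µM as final concentration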
KCC2 sec1 – KCC2 (human) modulation, secondary assay; shares compounds with Cl transport mod; HEK293-KCC2, thallium flux, FluoZin2 fluorescence; hits give high values; normalised thallium flux (F/F0 slope) at 10 µM; 15% of 3,700 active; AID 1713;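 active = thallium flux slope above the same plate's solvent-only control mean plus 3 SD; inconclusive = the two replicate wells disagree; inactive = no significant difference from solvent-only control wells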
KCC2 bumet counter – thallium flux persisting under bumetanide in KCC2 cells, counter-screen secondary assay. 49% of 3,700 active. normalized thallium flux at 10 µM. HEK293-KCC2 + bumetanide/ouabain, thallium flux FluoZin2; hits give high values. shares compounds with Cl transport mod;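 active = thallium entry rate above the same plate's blocked-transporter control wells by more than 3 SD; inconclusive = the two repeat wells disagree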;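 note: raw slope of fluorescence over initial fluorescence between 10 and 20 s after thallium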
KCC2 sec2 – KCC2 (human) modulation, second secondary assay; shares compounds with Cl transport mod; HEK293-KCC2, thallium flux FluoZin2 fluorescence; actives lie on both sides; F/F0 rise rate, 10–20 s post-thallium; normalized thallium flux at 10 µM; 23% of 3,700 active; AID 1715;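 active = thallium flux slope more than 3 SD above or below the plate's solvent-only control mean, mostly below; inconclusive = the two repeat wells disagreed; inactive = no significant shift from solvent-only controls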
HEK counter1 – counter-screen for KCC2 modulators: effect in parental HEK293 cells. thallium flux FluoZin2, ouabain; baseline-ratio fluorescence slope, 10–20 s after thallium. thallium flux rate (normalised fluorescence) at 10 µM. 46% of 3,700 active. shares compounds with Cl transport mod;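 active = thallium flux rate significantly above the same plate's solvent-only control wells, beyond their mean plus 3 SD; inconclusive = the two replicate wells gave conflicting results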
KCC2 ouabain – KCC2 (human) modulation, ouabain retest; raw Tl+ flux slope (below DMSO = inhibition, above = activation) at 10 µM; HEK293-KCC2, thallium flux FluoZin2 fluorescence; bidirectional: low = inhibitor, high = activator; AID 1717; shares compounds with Cl transport mod; 48% of 3,700 active;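 active = thallium flux slope beyond 3 SD from same-plate DMSO control mean in most replicates, usually higher, sometimes lower; inconclusive = repeat tests gave conflicting results; inactive = no significant difference from controls in most replicates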;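 note: slope of initial-normalized fluorescence between seconds 10 and 20 after thallium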
HEK293 Tl flux2 – counter-screen for KCC2 modulators: effect in parental HEK293 cells; 33% of 3,700 active; thallium flux slope at 10 µM; AID 1718; shares compounds with Cl transport mod; thallium flux FluoZin-2 fluorescence slope;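 active = thallium flux slope above the same plate's solvent-control mean plus 3 SD in both duplicate wells; inconclusive = duplicate wells that disagreed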;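 note: run without ouabain in cells lacking the KCC2 cotransporter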
Numbers stand for hits; n = inactive; u = inconclusive; x = not tested or not shown. Compounds with a hit are over-represented: about 3.1% of the library has one in this group of screens.

SMILES | PGE2 EP2 inh | Cl transport mod | S1P3 antag | EP2 modulator | KCC2 sec1 | KCC2 bumet counter | KCC2 sec2 | HEK counter1 | KCC2 ouabain | HEK293 Tl flux2
CNS(=O)(=O)c1ccc(F)c(C(=O)Nc2nc3c(s2)CCc2c-3cnn2C)c1 | n | x | x | n | x | x | x | x | x | x
O=C(NC(=S)Nc1ccc(CN2CCOCC2)cc1)c1ccco1 | n | 11 | n | n | u | 0.034 | n | 0.013 | 0.039 | 0.012
COC(=O)C12CC3CC(C1)CC(n1cnc(Cl)n1)(C3)C2 | n | n | x | n | x | x | x | x | x | x
CC1CCN(C(=O)C2CCN(S(=O)(=O)c3ccc(F)cc3)CC2)CC1 | n | x | x | n | x | x | x | x | x | x
NC1=NC(=O)C(CC(=O)Nc2ccc(Cl)c(Cl)c2)S1 (configuration not stated) | n | x | x | n | x | x | x | x | x | x
O=C(O)c1ccc(NC2=C(Cl)C(=O)c3ccccc3C2=O)cc1 | n | -6.5 | n | n | n | 0.00935 | n | n | 0.0171 | n
Cc1cc(NC(=O)CCC(=O)N(CC(=O)NC2CCCC2)Cc2ccc3c(c2)OCO3)no1 | n | n | n | n | x | x | x | x | x | x
Cc1ccc2nc(CSc3nc(C)cc(C)c3C#N)[nH]c2c1 | n | 5.9 | x | n | n | n | 0.025 | 0.0061 | n | n
CCN(CC)CCCNC(=O)c1cn(CCOC)c(=O)c2c1c1ccccc1n2C | n | x | n | n | n | u | n | n | n | n
CCN(CC)c1ccc2cc(C(=O)Nc3ccc(S(=O)(=O)N4CCCCCC4)cc3)c(=O)oc2c1 | n | x | x | n | x | x | x | x | x | x
COc1cc(C)nc(NC(=S)N(C)C(=O)c2ccccc2)n1 | n | 6.2 | n | n | n | 0.019 | n | 0.01 | n | 0.012
O=c1[nH]c2ccc(S(=O)(=O)N3CCN(c4ccccc4F)CC3)cc2s1 | n | -4.8 | x | n | n | n | 0.024 | n | 0.013 | n
CCC(=O)OCCNc1cc(Sc2nc3ccccc3s2)c2nonc2c1[N+](=O)[O-] | n | n | x | n | x | x | x | x | x | x
O=C(NC(=S)NCCC1=CCCCC1)c1ccccc1Br | n | 46 | n | n | u | 0.041 | 0.048 | 0.039 | 0.043 | 0.025
O=C(CN1CCN(c2ccccc2F)CC1)c1c[nH]c2ccccc12 | x | -4.3 | x | n | n | n | n | n | n | 0.011
CCCc1ncc(CNC2(c3ccc(Cl)cc3)CCC2)cn1 | n | x | x | n | x | x | x | x | x | x
Cc1nc(NC(=O)CSc2nnc3c4c5c(sc4nc(C)n23)CC(C)CC5)sc1C (configuration not stated) | n | x | x | n | x | x | x | x | x | x
Cc1ccccc1-n1nnnc1SCc1ncc(-c2ccccc2)o1 | x | -3.4 | n | n | n | n | u | u | n | n
C=CCn1c(O)c(N=NC(=S)Nc2ccccc2C)c2cc(S(=O)(=O)N3CCOCC3)ccc21 | n | 14 | n | n | 0.013 | 0.072 | n | 0.02 | n | 0.015
CCc1nn(CC(=O)NC(C)C)c(=O)c2cc3occc3n12 | n | x | x | n | x | x | x | x | x | x
Cc1ccc(C(=O)Nc2ncc(Cc3ccc(F)cc3)s2)o1 | n | -4.8 | n | n | n | n | n | u | n | u
O=C(CSc1nnnn1-c1ccccc1)CSc1nnnn1-c1ccccc1 | n | x | n | n | n | n | n | u | 0.0257 | n
Cc1cccc(NC(=S)N/N=C/c2cccn2Cc2ccc(F)cc2)c1 | n | 6.26 | n | n | n | 0.00879 | u | n | n | n
O=C(O)C/C(=C\c1cccc(NC(=O)c2ccccc2Cl)c1)c1nc2ccccc2s1 | n | -4.1 | n | n | n | n | 0.022 | u | 0.01 | n
O=C(Cc1ccc(-n2cccc2)cc1)N1CCN(c2ccccc2F)CC1 | x | -6.79 | n | n | n | n | n | n | 0.0159 | n
SMILES | PGE2 EP2 inh | Cl transport mod | S1P3 antag | EP2 modulator | KCC2 sec1 | KCC2 bumet counter | KCC2 sec2 | HEK counter1 | KCC2 ouabain | HEK293 Tl flux2
COc1ccc(NS(=O)(=O)c2ccc(N3CCOCC3)c(NC(=O)c3ccccc3Cl)c2)cc1 | n | n | n | n | x | x | x | x | x | x
CCOc1ccc(C2C(C#N)=C(N)SC(N)=C2C#N)cc1OCC | n | x | x | n | x | x | x | x | x | x
Nc1c(C(=O)c2ccccc2)sc2nsc(SCCN3CCCC3)c12 | n | 4.2 | n | n | 0.006 | n | n | n | 0.014 | n
CCC(=O)c1ccc(N2CCN(C(=O)Cc3ccccc3)CC2)c(F)c1 | n | n | n | n | x | x | x | x | x | x
CCCCCn1c(N2CCC(Cc3ccccc3)CC2)nc2c1c(=O)[nH]c(=O)n2C | n | -5.5 | n | x | n | n | n | n | n | n
Cc1ccc(C(=O)CSc2nnc(-c3ccco3)n2Cc2ccccc2)cc1 | n | -3.2 | x | n | n | n | n | u | 0.013 | n
CCCCC(=O)Nc1ccc(C(=O)NNC(=S)NC(=O)c2ccco2)cc1 | n | 7.2 | n | n | n | 0.031 | n | u | 0.03 | u
CCCC(=O)NC(c1ccc2c(c1)OCO2)c1cc(Cl)c2cccnc2c1O (configuration not stated) | n | 4.07 | n | n | n | n | n | n | n | n
CC1=CC(C)(C)N(C(=O)Nc2ccccc2)c2ccccc21 | n | n | n | n | x | x | x | x | x | x
CCC(Sc1nc(C)cc(=O)[nH]1)C(=O)Nc1nc(-c2ccccc2)cs1 (configuration not stated) | n | -5.25 | x | n | n | n | 0.0211 | 0.00598 | 0.0121 | n
COC(=O)c1cc2c(ccn2-c2ccc(F)cc2)n1CC(=O)N1CCN(C(=O)c2ccco2)CC1 | n | -6.7 | n | n | u | u | 0.028 | 0.0095 | u | n
O=C(/C=C/c1ccccc1)Nc1scc(-c2ccccc2)c1C(=O)O | n | -7.1 | n | n | n | u | 0.026 | n | 0.013 | n
Cc1cc(=O)oc2c1c(C)nn2-c1ccc(Cl)c(Cl)c1 | n | x | x | n | x | x | x | x | x | x
CC1CCc2c(sc3nc(C4CC4)nc(SCC(=O)NCc4ccco4)c23)C1 (configuration not stated) | x | x | n | x | x | x | x | x | x | x
COc1ccccc1NC(=O)c1sc(NC(=O)Cc2ccccc2)c(C#N)c1C | n | x | x | n | x | x | x | x | x | x
CCc1nn(CC(=O)O)c(=O)c2cc3sccc3n12 | n | x | x | n | x | x | x | x | x | x
O=C(CN1CCN(Cc2ccccc2)CC1)Nc1ccc2c(c1)CCC2 | n | n | n | n | x | x | x | x | x | x
